Screening data from PubChem BioAssay.
Sampled rows, rich in hits. Any-hit rate of the full collection: about 4.7%.
SKKanGAS inh – SKKanGAS growth inhibition. S. pyogenes SKKanGAS, kanamycin growth, BacTiter-Glo, 6 h. inhibition, % at 7.5 µM. actives 1.3% (n = 300,000);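 active = mean replicate score, as percent of positive control median, at least 50; inconclusive = mean below 50 but one replicate at or above 50; inactive = mean and every replicate below 50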;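 note: strain carries kanamycin resistance gene driven by streptokinase promoter and grows in 40 µg/ml kanamycin; loss of luminescence reflects streptokinase promoter inhibition or plain growth inhibition; 0% = median of DMSO wells and 100% = positive control at its reference dose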
tim23-1 inh – growth inhibitors of tim23-1 mutant yeast; S. cerevisiae tim23-1 growth, BacTiter-Glo luminescence, 24 h; inhibition, % at 20 µM; actives 1.3% (n = 330,000);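 active = growth inhibition of the mutant yeast at or above 50%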;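 note: temperature-sensitive mutant grown at 25 °C; plate controls were DMSO-treated mutant yeast for no effect and medium wells lacking yeast for full effect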
PfHsp90 set2 – inhibits growth of yeast expressing Plasmodium falciparum Hsp90 | S. cerevisiae expressing PfHsp90, BacTiter-Glo ATP, 48 h; yeast lacking PDR1 and PDR3 efflux regulators | inhibition, % at 9.4 µM | actives 0.32% (n = 310,000);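 active = every replicate shows inhibition above about 80%, whatever the replicate mean, limit read from the data; inconclusive = mean inhibition reaches the set limit but some replicate falls short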;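 note: 0% = DMSO neutral controls and 100% = 20 µM radicicol positive controls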
EBI2 block – antagonists of human EBI2 receptor | P32249 | inhibition, % at 5 µM | EBI2 beta-arrestin recruitment, luminescence, 7a,25-OHC stimulated | actives 0.81% (n = 360,000); in the data active = inhibition above about 38%;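 note: enzyme fragment complementation signal reports receptor beta-arrestin coupling in cells; 0% = agonist plus DMSO wells and 100% = wells without agonist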
Target sequence (P32249 whole entry, looked up, the tested form may be a part): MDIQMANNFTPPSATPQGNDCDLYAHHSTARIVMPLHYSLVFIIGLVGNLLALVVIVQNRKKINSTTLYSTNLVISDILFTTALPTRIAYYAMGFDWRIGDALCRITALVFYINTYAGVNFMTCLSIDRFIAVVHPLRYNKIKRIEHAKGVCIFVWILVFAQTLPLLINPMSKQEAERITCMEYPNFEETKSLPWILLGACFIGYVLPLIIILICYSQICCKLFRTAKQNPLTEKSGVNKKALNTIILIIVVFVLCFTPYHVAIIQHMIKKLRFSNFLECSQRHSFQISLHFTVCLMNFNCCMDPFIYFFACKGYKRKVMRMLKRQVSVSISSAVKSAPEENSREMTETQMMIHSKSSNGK
TIM10 inh – growth inhibitors of TIM10 yeast strain. actives 1.4% (n = 330,000). S. cerevisiae TIM10 strain growth, BacTiter-Glo luminescence, 24 h. inhibition, % at 10 µM;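 active = inhibition of 40% or more at the single tested concentration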;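 note: wild-type TIM10 isogenic control strain grown at permissive 25 °C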
tim10-1 inh – inhibits growth of tim10-1 mutant yeast; AID 463190; actives 2.2% (n = 330,000); S. cerevisiae tim10-1 ts strain growth, BacTiter-Glo, 24 h; inhibition, % at 20 µM;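 active = inhibition of at least 40%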;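 note: mutant grown at 25 °C; 0% = DMSO wells with yeast and 100% = wells holding no yeast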
Active calls of the source: *.

What do the screens show for `CCN(CC)C(=S)Sc1c(-c2ccccc2)c2cc(Cl)ccc2[nH]c1=O`?
SKKanGAS inh: 91.6*; tim23-1 inh: 11.5; PfHsp90 set2: -7.3; EBI2 block: 19.6; TIM10 inh: 22.8; tim10-1 inh: 30.3

Results for N/C(=N\OC(=O)c1cccs1)c1cccnc1 ?
SKKanGAS inh: -0.5; tim23-1 inh: 5.2; PfHsp90 set2: 6.2; EBI2 block: 1.3; TIM10 inh: 10.0; tim10-1 inh: -21.6

How did CC(C)(C)C(O)(CC#CCN1CCCC1)c1ccccc1 (stereo not drawn) do in these assays?
tim23-1 inh: -4.2; PfHsp90 set2: 5.2; EBI2 block: -8.1; TIM10 inh: -3.3; tim10-1 inh: -0.9

Results for Cc1ccc(NCC(=O)c2ccccc2)cc1Cl ?
SKKanGAS inh: 6.7; tim23-1 inh: 7.3; PfHsp90 set2: -9.6; EBI2 block: 23.5; TIM10 inh: 1.3; tim10-1 inh: 10.5

Results for CCC(Oc1ccccc1)C(=O)Nc1ccccc1N1CCCCC1 (stereo not drawn) ?
SKKanGAS inh: 61.3*; tim23-1 inh: 20.2; PfHsp90 set2: 36.3; EBI2 block: 17.8; TIM10 inh: -23.4; tim10-1 inh: -5.9

How did O=C(/C=C/c1ccco1)Oc1cc(Br)cc(/C=N/NC(=O)c2ccccc2O)c1 do in these assays?
SKKanGAS inh: 88.2*; PfHsp90 set2: -133.6; EBI2 block: 8.1

Results for COc1ccc2cc(S(=O)(=O)NCc3cccnc3)ccc2c1 ?
SKKanGAS inh: -17.6; tim23-1 inh: 2.1; PfHsp90 set2: -9.2; EBI2 block: 4.4; TIM10 inh: -6.2; tim10-1 inh: -0.8

What do the screens show for `O=C(Cn1ccc(NC(=O)OCc2ccccc2)nc1=O)NCCc1c[nH]c2ccccc12`?
tim23-1 inh: -14.3; PfHsp90 set2: -16.2; EBI2 block: -1.0; TIM10 inh: 1.8; tim10-1 inh: -8.4

Results for COc1cccc(C2/C(=C(\O)c3ccc4c(c3)OCCO4)C(=O)C(=O)N2Cc2cccnc2)c1 (stereo not drawn) ?
SKKanGAS inh: 0.7; tim23-1 inh: -1.3; PfHsp90 set2: -10.5; EBI2 block: 1.2; TIM10 inh: -6.0; tim10-1 inh: -8.9

How did C/C(=N\NC(=O)c1nnn(-c2nonc2N)c1CN(C)c1ccccc1)c1cccnc1 do in these assays?
SKKanGAS inh: -4.0; tim23-1 inh: 11.2; PfHsp90 set2: 7.2; EBI2 block: -9.1; TIM10 inh: 1.4; tim10-1 inh: 8.9

Results for C/C(=N\N1CCN(c2ccc(Cl)cc2)CC1)c1ccco1 ?
SKKanGAS inh: -2.3; tim23-1 inh: 22.5; PfHsp90 set2: 5.5; EBI2 block: -9.2; TIM10 inh: 6.2; tim10-1 inh: 8.0

How did Cc1ccc(/C=C2\SC(=S)N(CCC(=O)NNS(=O)(=O)c3ccccc3)C2=O)cc1 do in these assays?
SKKanGAS inh: 5.2; tim23-1 inh: 4.8; PfHsp90 set2: 3.2; EBI2 block: -1.4; TIM10 inh: -10.8; tim10-1 inh: 13.5

How did Cc1ccn2c(Nc3ccccc3)c(-c3ccccn3)nc2c1 do in these assays?
SKKanGAS inh: 76.3*; tim23-1 inh: -21.4; PfHsp90 set2: 3.0; EBI2 block: -5.5; TIM10 inh: 18.6; tim10-1 inh: -15.7

Results for Cc1ccc(C(=O)N/C(=C/c2ccccc2)C(=O)NCC2CCCO2)cc1 (stereo not drawn) ?
SKKanGAS inh: -6.8; tim23-1 inh: 2.3; PfHsp90 set2: -11.4; EBI2 block: -5.5; TIM10 inh: 14.8; tim10-1 inh: 3.1

How did COc1cc(/C=N/NC(=O)c2cc(-c3cccn3C)n[nH]2)cc(OC)c1OC do in these assays?
SKKanGAS inh: 62.8*; tim23-1 inh: 8.7; EBI2 block: 3.6; TIM10 inh: -8.7; tim10-1 inh: 3.2

What do the screens show for `FC(F)Sc1ccc(NC(=S)NC(c2ccccc2)c2ccccc2)cc1`?
SKKanGAS inh: 125.5*; tim23-1 inh: 1.3; PfHsp90 set2: -21.0; EBI2 block: -6.4; TIM10 inh: 12.0; tim10-1 inh: 7.8

How did COc1ccc(Cl)cc1-c1nc(-c2ccc(NC(=O)c3ccncc3)cc2)no1 do in these assays?
SKKanGAS inh: 12.9; tim23-1 inh: 5.2; PfHsp90 set2: -18.5; EBI2 block: 2.6; TIM10 inh: 7.4; tim10-1 inh: 25.9

How did Cc1ccccc1C(=O)/C(C#N)=N/Nc1c(C)n(C)n(-c2ccccc2)c1=O do in these assays?
SKKanGAS inh: 66.0*; PfHsp90 set2: 3.7; EBI2 block: 6.4

Results for CCC(C)Sc1ccc([C@H]2N[C@@](C)(C(=O)OC)[C@H]3C(=O)N(CC)C(=O)[C@@H]23)cc1 (stereo partly drawn) ?
SKKanGAS inh: 7.5; tim23-1 inh: 9.3; PfHsp90 set2: 4.5; EBI2 block: -5.2; TIM10 inh: 12.3; tim10-1 inh: 18.5

Results for O=C(C1=C(O)C(=O)N(c2ccccc2)C1c1ccc([N+](=O)[O-])cc1)c1cccs1 (stereo not drawn) ?
SKKanGAS inh: 59.4*; tim23-1 inh: 26.6; PfHsp90 set2: -9.6; EBI2 block: 2.6; TIM10 inh: -13.4; tim10-1 inh: 7.8

How did COC(=O)N/N=C\c1cc(Br)ccc1OCc1ccccc1 do in these assays?
SKKanGAS inh: -4.9; tim23-1 inh: 34.4; PfHsp90 set2: 6.3; EBI2 block: -2.6; TIM10 inh: 32.9; tim10-1 inh: -0.4

What do the screens show for `O=C(NC(=S)Nc1cccc(Cl)c1N1CCCCC1)c1ccc2c(c1)OCCO2`?
SKKanGAS inh: 61.0*; tim23-1 inh: 35.3; PfHsp90 set2: -23.2; EBI2 block: 19.6; TIM10 inh: 13.5; tim10-1 inh: 13.1

What do the screens show for `CC(C)(C)C(=O)NC(=S)NNC(=O)c1sc2ccccc2c1Cl`?
SKKanGAS inh: 99.7*; tim23-1 inh: 21.5; PfHsp90 set2: 99.3*; EBI2 block: -12.4; TIM10 inh: -3.9; tim10-1 inh: -58.9

How did Cc1noc(C)c1NC(=O)N(C)C[C@@H]1Oc2ccc(NC(=O)C3CCCCC3)cc2C(=O)N([C@@H](C)CO)C[C@H]1C do in these assays?
tim23-1 inh: 15.6; PfHsp90 set2: 2.8; EBI2 block: -8.7; TIM10 inh: -2.6; tim10-1 inh: 7.3

What do the screens show for `COc1ccc(NC(=O)c2cc(-c3ccc(C)c(C)c3O)n[nH]2)cc1Cl`?
SKKanGAS inh: 57.3*; tim23-1 inh: 24.9; PfHsp90 set2: 16.5; EBI2 block: 10.3; TIM10 inh: 19.4; tim10-1 inh: -1.8

How did O=[N+]([O-])c1ccc(/C=N/Nc2nc(N3CCCCCC3)nc(N3CCCCCC3)n2)o1 do in these assays?
SKKanGAS inh: 75.1*; tim23-1 inh: -0.9; EBI2 block: -12.5; TIM10 inh: 18.8; tim10-1 inh: 36.2

How did Cn1c(Cl)cnc1C(O)(c1ccccc1)c1ccccc1 do in these assays?
SKKanGAS inh: -2.2; tim23-1 inh: 17.7; PfHsp90 set2: -10.0; EBI2 block: 4.8; TIM10 inh: 13.3; tim10-1 inh: 17.4

How did O=C(Nc1cccc(Cl)c1N1CCCCC1)c1ccc2c(c1)OCCO2 do in these assays?
SKKanGAS inh: 62.0*; tim23-1 inh: 11.3; PfHsp90 set2: -21.4; EBI2 block: 14.6; TIM10 inh: 9.7; tim10-1 inh: 17.5

Results for F[B-](F)(F)c1cc2ccccc2s1 ?
PfHsp90 set2: -2.2; EBI2 block: -6.8
